# Source: PubChem BioAssay (The Scripps Research Institute Molecular Screening Center)
# Hits are enriched below; roughly 2% of the tested compounds scored in any of these assays.
# MBD2 DNA inh: blocks human MBD2 binding to methylated DNA; Q9UBB5; TR-FRET, MBD2 binding to methylated oligonucleotide; inhibition, % at 4.4 µM; hit rate 0.31% among 370,000; AID 686964; in the data active = inhibition above about 13%
# TCR CD3 inh: inhibitors of human TCR-CD3 interaction. TAMRA-labeled TCR probe fluorescence, biochemical. inhibition, % at 9.4 µM. hit rate 0.37% among 360,000. AID 651800; in the data active = inhibition above about 19%;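 note: recombinant mutant TCR 2C K166C tagged with TAMRA read by polarization; 0% = receptor in buffer alone and 100% = receptor with positive control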
# UHRF1 binding: human UHRF1 methylated DNA binding inhibitors. hit rate 0.75% among 370,000. inhibition, % at 4.4 µM. UHRF1 binding to methylated oligo, TR-FRET. Q96T88; in the data active = inhibition above about 21%;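 note: UHRF1 SRA domain binding a hemimethylated CpG hairpin DNA probe; 0% = median of test compound wells and 100% = reference inhibitor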
# Rin1-Abl PPI inh: blocks binding of human Rin1 to Abl; hit rate 0.4% among 360,000; inhibition, % at 7.35 µM; TR-FRET Rin1/Abl binding, biochemical; P00519+Q13671; AID 588664; in the data active = inhibition above about 5%, passing the limit was not always enough
# LEDGF integ inh: blocks HIV-1 LEDGF/p75-dependent DNA integration; TR-FRET IN-LEDGF/p75 DNA integration, Eu/Cy5; inhibition, % at 3.7 µM; hit rate 0.64% among 370,000;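 active = inhibition above the screen-wide mean plus 3 SD, cut at about 13% in these data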;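 note: signal is the Cy5 over europium emission ratio at 671 and 618 nm; 0% = plate median of compound wells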
# Rin1 Abl conf: confirmation of inhibitors of human Rin1-Abl interaction. shares compounds with Rin1-Abl PPI inh. TR-FRET Rin1-Abl binding, purified proteins. inhibition, % at 7.35 µM. hit rate 49% among 1,300. AID 602124
# GFP quench-1: quenches GFP fluorescence, counter-screen for Rin1-Abl inhibitors. shares compounds with Rin1-Abl PPI inh. inhibitors/quenchers counterscreen. inhibition, % at 6.75 µM. hit rate 8.5% among 1,300;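 note: ABL1-eGFP fusion protein alone without its partner RIN1-SBP; 0% = protein with vehicle and 100% = wells lacking protein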
# GFP quench dose: GFP fluorescence interference dose response. shares compounds with Rin1-Abl PPI inh. 230 tested, under 10 active. IC50, µM. GFP fluorescence interference/quenching counterscreen; call rule not given here;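 note: ABL1-eGFP fusion protein alone without its RIN1 binding partner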
# GFP quench-2: counter-screen for Rin1-Abl interaction inhibitors: GFP fluorescence quenching. shares compounds with Rin1-Abl PPI inh. GFP fluorescence quenching counterscreen, biochemical. IC50, µM. 25 tested, under 10 active. AID 602397; call rule not given here
# Starred values were filed as active, the others as inactive; . = not tested or not shown. Cut-off read from the data, not from the text of the source, unless noted: active = inhibition above about 6.5%; inactive = the rest.
SMILES,MBD2 DNA inh,TCR CD3 inh,UHRF1 binding,Rin1-Abl PPI inh,LEDGF integ inh,Rin1 Abl conf,GFP quench-1,others
C#CCOCCOCCOCCNc1nc(N2CCOCC2)nc(N2CCN(C(=O)CCCCCCCCCCNC(=O)[C@H](CO)n3cc(CCCCCN)nn3)CC2)n1,2,8,-1,9.9*,-3,9.8*,-1,
COc1ccccc1C(=O)NC1CCCCN(Cc2cccc(C(F)(F)F)c2)C1=O (stereo not drawn),-5,.,-5,.,5,.,.,
O=C(c1ccccc1)N1CCC2CCN(CCc3ccccc3)CC21 (stereo not drawn),-4,-4,0,.,8,.,.,
O=S(=O)(c1ccc(F)cc1)N1CCC2(CC1)OCCN2S(=O)(=O)c1cccs1,-6,3,-1,5,4,.,.,
CC(C(=O)Nc1ccc2c(c1)OCCO2)N(C)CC(=O)Nc1ccccc1Br (stereo not drawn),4,-4,-2,1,0,.,.,
CCC1C(=O)NCCN1C(=O)c1ccc(OC)c(OC2CCN(C(C)=O)CC2)c1 (stereo not drawn),1,-3,2,8.4*,-5,0,-2,
Cc1ccc(Oc2coc3cc(OC(=O)c4cccs4)ccc3c2=O)cc1,2,4,0,-3,0,.,.,
CCOC(=O)C1CCCN(C(=O)c2cn(C)c(=O)c3cc(OC)c(OC)cc23)C1 (stereo not drawn),4,-3,2,25*,2,32*,0,GFP quench dose=>68
O=C(NC1CCCC1)C(=O)N(Cc1cccnc1)C(C(=O)NCC1CCCO1)c1ccco1 (stereo not drawn),7,8,26*,-2,0,.,.,
Cc1nnc(SCc2nc3ccccc3[nH]2)s1,-1,-7,1,18*,0,29*,-1,GFP quench dose=>68
C(=C\c1ccccc1)/CN1CCN(C(c2cccc3ccccc23)c2nnnn2-c2ccc3c(c2)OCCO3)CC1 (stereo not drawn),1,5,1,1,0,.,.,
COc1ccc(-c2noc(C(C)n3nc(C)c([N+](=O)[O-])c3C)n2)cc1OC (stereo not drawn),4,5,-3,1,-4,.,.,
O=c1nccc(N/N=C/c2ccccc2)[nH]1,-2,8,-1,8.8*,4,20*,-2,GFP quench dose=>68
C[C@H](CO)N1C[C@H](C)[C@@H](CN(C)Cc2ccc(-c3ccccc3)cc2)Oc2c(NS(=O)(=O)c3ccc(F)cc3)cccc2C1=O,6,11,-3,9.1*,4,9.2*,-1,
CC(=O)OCC(=O)C12OC(C)(C)OC1CC1C3CC=C4CC(O)CCC4(C)C3CCC12C (stereo not drawn),4,0,1,12*,-3,0,0,
CCC(C)[C@H](NC(=O)c1cc2cc(Cl)ccc2n1C)C(=O)N1CCC(C(=O)O)CC1 (stereo partly drawn),3,-2,12,-9,-3,.,.,
CC1CC(C)CN(C(=O)COC(=O)c2cccc(S(=O)(=O)N(C)c3ccccc3)c2)C1 (stereo not drawn),5,2,0,6,1,.,.,
CCOC(=O)c1ccc(NC(=O)CN(C)S(=O)(=O)c2ccc(OC)cc2)cc1,2,-11,3,8.0*,-1,-2,-1,
CCN(CC(=O)Nc1ccc(NC(C)=O)cc1)C(=O)c1ccc(Sc2nncn2C)c([N+](=O)[O-])c1,4,0,3,9.7*,-2,0,0,
COc1c(O)cc2oc(-c3ccc(O)cc3)cc(=O)c2c1O,-1,4,-6,-3,-3,.,.,
COC(=O)c1cc2c(c3c4cc(F)ccc4n(S(=O)(=O)c4ccccc4)c13)C(=O)N(Cc1ccccc1)C2,-1,1,-4,.,3,.,.,
COc1cccc(CSc2nnc(CSc3nc4nc(C)cc(C)n4n3)s2)c1,3,-6,4,28*,2,39*,0,GFP quench dose=>68;GFP quench-2=>68
CCCSc1nc2cc(C)c(C)cc2n1CC(O)CO (stereo not drawn),0,3,2,4,-4,.,.,
CC1=C(O)C(=O)C(C2=C(O)C(=O)C(C)=C(O)C2=O)=C(O)C1=O,0,0,18,46*,1,37*,28*,
COc1ccc(CN=CC2=C(O)CNC2=O)cc1,-4,0,-3,34*,0,43*,0,
SMILES,MBD2 DNA inh,TCR CD3 inh,UHRF1 binding,Rin1-Abl PPI inh,LEDGF integ inh,Rin1 Abl conf,GFP quench-1,others
Cc1ccc(C(=O)CC(C(=O)O)n2cccn2)cc1 (stereo not drawn),1,0,0,0,1,.,.,
N=C1C(=O)NC(=O)C1c1ccccc1 (stereo not drawn),-8,5,-1,-5,2,.,.,
COc1ccc(C(=O)OCC(=O)c2ccc(C3CCCCC3)cc2)cc1,4,6,1,0,1,.,.,
COCCN1Cc2cc(C(=O)OC)c3c(c2C1=O)c1cc(F)ccc1n3S(=O)(=O)c1ccc(C)cc1,-5,-7,1,.,1,.,.,
Cc1nc(NCCCN2CCOCC2)c2cnn(-c3ccccc3)c2n1,-1,8,1,2,1,.,.,
Nc1c(N(Cc2ccccc2)C(=O)CCc2ccccc2)c(=O)[nH]c(=O)n1Cc1ccccc1,-2,0,0,9.8*,-1,-1,1,
CN(C(=O)c1ccc(NC(=O)Cc2ccc(NC(=O)C3CCN(C(=O)C4CCC4)CC3)cc2)cc1)C1CC1,0,1,-1,37*,-4,62*,0,
Cc1cc(C)c2cc(CN(Cc3ccco3)C(=S)NCC3CCCO3)c(=O)[nH]c2c1 (stereo not drawn),4,-3,45*,-1,-1,.,.,
CCOC(=O)N1CCN(S(=O)(=O)c2ccc(C(=O)Nc3nnc(C)o3)cc2)CC1,-1,2,3,5,-2,.,.,
CC1(C(=O)Nc2ccc3c(c2)OCO3)CCN1C(=O)C1CCCCC1 (stereo not drawn),1,-2,4,-3,9,.,.,
CCCCCCCC(=O)Nc1cc(C(=O)NCCC)ccc1N1CCC2(CC1)CC(c1ccccc1)=NO2,12,3,21*,2,6,.,.,
CCN(C(=O)Cc1ccc(NC2=NC3CS(=O)(=O)CC3S2)cc1)c1ccccc1 (stereo not drawn),0,6,-2,15*,-2,11*,-1,
O=C(O)/C=C\C(=O)Nc1ccccc1C(=O)N1CCN(c2ccc(Cl)cc2)CC1,2,-4,-1,-5,0,.,.,
COC(=O)/C=C1\SC(=NC(=O)c2ccc(-c3ccccc3)cc2)NC1=O,4,-2,0,2,-2,.,.,
CN1CCCN(c2cc(-c3ccc4ccccc4c3)nc3ccnn23)CC1,4,5,4,13*,4,12*,12*,
CC(=O)NC(c1cccs1)c1cc(F)c2cccnc2c1O (stereo not drawn),-3,10,-5,17*,-9,13*,4,
CCOC(=O)N1CCN(C(=O)Nc2ccc(NC(=O)N3CCN(C(=O)OCC)CC3)cc2)CC1,1,3,-4,33*,0,38*,-1,GFP quench dose=>68;GFP quench-2=>68
